In PubChem BioAssay (EPA / NIEHS):
Results filed as inconclusive are left out. The source made the active and inactive calls. The calls were made as follows, unless noted: active = hit-call score of the fitted dose curve at least 0.9, where 1 is the maximum; inactive = score below 0.9.

Experiments:
[1] = CCTE_Harrill_HTTr_Apoptosis_PRF_DMEM_24hr: (Pilot) CCTE's 24-hour Apoptosis Assessment for the High-Throughput Transcriptomics (HTTr) Platform, in MCF-7 cells cultured in phenol red-free DMEM + 10% charcoal-stripped fetal bovine serum, Harrill Lab (AID 2283986)
Description: This is a cell-based assay that evaluates apoptosis using high content imaging to evaluate activation of caspase-3/7 using the CellEvent Caspase 3/7 Green detection reagent in 384-well format.One of seven assay components measured from the CCTE_Harrill_HTTr_Apoptosis assay. This was part of a pilot experiment. This is a cell-based assay that evaluates apoptosis in MCF-7 cells cultured in phenol red-free DMEM + 10% charcoal-stripped fetal bovine serum. High content imaging is used to evaluate activation of caspase-3/7 using the CellEvent Caspase 3/7 Green detection reagent. Measurements are taken at 24 hours after chemical dosing in 384-well format.The assay component endpoint CCTE_Harrill_HTTr_Apoptosis_PRF_DMEM_24hr was analyzed with bidirectional fitting relation to DMSO as the negative control and baseline of activity. Using a type of viability reporter, gain-of-signal activity can be used to evaluate activation of caspase-3/7 using the CellEvent Caspase 3/7 Green detection reagent to understand changes in apoptosis. To generalize the intended target to other relatable targets, this assay endpoint is annotated to cell cycle, where the subfamily is apoptosis.
Chemicals were tested in MCF7 cells in an eight point dilution series with a twenty-four hour exposure duration.

DIO1 (gene 1733) = assay: CCTE_GLTED_hDIO1: CCTE's human Deiodinase 1 (DIO1) Inhibition Assay, Great Lakes Toxicology and Ecology Division (GLTED) Lab (AID 2283987; active = hit-call score of the fitted dose curve at least 0.9, where 1 is the maximum;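 also: isolated human DIO1 enzyme in a cell-free setup rather than cells; enzyme activity read as free iodide liberated from substrate via Sandell-Kolthoff colorimetry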)
How it was run: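 Cell-free human DIO1 enzyme was incubated with test chemical for 3 h, and iodide released from substrate was measured by Sandell-Kolthoff absorbance. Loss of signal versus DMSO baseline indicated inhibition; plates were run in triplicate.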

[2] = target: Nucleoli Translocation, AR (gene 367) (UniProt P10275); assay: UPITT_HCI_U2OS_AR_TIF2_Nucleoli_Antagonist: University of Pittsburgh U2OS Androgen Receptor-Transcriptional Intermediary Factor 2 (AR-TIF2) Antagonism High Content Imaging Assay for Nucleoli Translocation (AID 2283997; active = hit-call score of the fitted dose curve at least 0.9, where 1 is the maximum)
How it was run: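 U2OS cells co-expressing red-fluorescent-tagged human AR and green-fluorescent-tagged TIF2, imaged by high-content microscopy for nucleolar red fluorescence. Antagonist mode against DHT; primary screen at 20 uM final (0.2% DMSO).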

[3] = target: Nucleoli Translocation, AR (gene 367) (UniProt P10275); assay: UPITT_HCI_U2OS_AR_TIF2_Nucleoli_Agonist: University of Pittsburgh U2OS Androgen Receptor-Transcriptional Intermediary Factor 2 (AR-TIF2) Agonism High Content Imaging Assay for Nucleoli Translocation (AID 2283998; active = hit-call score of the fitted dose curve at least 0.9, where 1 is the maximum)
How it was run: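 Cells express human AR fused to red fluorescent protein and TIF2 fused to GFP. Red fluorescence in the nucleolar region was quantified by high-content imaging and fitted as gain-of-signal against a DMSO baseline. Compounds were tested at 0.195 to 50 uM final (0.5% DMSO).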

[4] = target: Ratio of Nucleoli Translocation and Cytoplasm, AR (gene 367) (UniProt P10275); assay: UPITT_HCI_U2OS_AR_TIF2_Nucleoli_Cytoplasm_Ratio_Antagonist: University of Pittsburgh U2OS Androgen Receptor-Transcriptional Intermediary Factor 2 (AR-TIF2) Antagonism High Content Imaging Assay for Ratio of Nucleoli Translocation and Cytoplasm (AID 2283999; active = hit-call score of the fitted dose curve at least 0.9, where 1 is the maximum;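 also: antagonists lower the DHT-driven ratio of nucleolar to cytoplasmic red signal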)
How it was run: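 High-content imaging quantifies the red nucleolar:cytoplasmic fluorescence ratio in U2OS cells with AR-RFP and TIF2-GFP. Final concentrations are 20 uM (screen) or 0.195–50 uM (dose response), analysed against DHT as baseline.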

[5] = target: Ratio of Nucleoli Translocation and Cytoplasm, AR (gene 367) (UniProt P10275); assay: UPITT_HCI_U2OS_AR_TIF2_Nucleoli_Cytoplasm_Ratio_Agonist: University of Pittsburgh U2OS Androgen Receptor-Transcriptional Intermediary Factor 2 (AR-TIF2) Agonism High Content Imaging Assay for Ratio of Nucleoli Translocation and Cytoplasm (AID 2284000; active = hit-call score of the fitted dose curve at least 0.9, where 1 is the maximum;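 also: hits raise the red nucleolar to cytoplasm ratio above vehicle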)
How it was run: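 U2OS cells expressing RFP-tagged human AR and GFP-tagged TIF2; high-content imaging ratio of nucleolar to cytoplasmic red fluorescence, fitted as gain of signal vs DMSO. Single point at 20 uM final (0.2% DMSO); concentration-response 0.195-50 uM final (0.5% DMSO).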

[6] = CCTE_Simmons_MITO_basal_resp_rate: CCTE's HepG2 Seahorse XF Respirometric Screening Assay at Basal Respiratory State, Simmons Lab (AID 2284001); details: actives raise or lower the signal
How it was run: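 HepG2 oxygen consumption on Seahorse XF96 after compound injection, 7 concentrations 125 nM–100 uM final, reads every 6 min over 72 min. Triplicate biological replicates; bidirectional fit vs DMSO; fenpyroximate and 2,4-dinitrophenol controls.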

[7] = CCTE_Simmons_MITO_max_resp_rate: CCTE's HepG2 Seahorse XF Respirometric Screening Assay at Maximal Respiratory State [uncoupled], Simmons Lab (AID 2284002); details: actives raise or lower the signal
How it was run: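 HepG2 oxygen consumption was read on a Seahorse XF96 after FCCP uncoupler injection, following test compound injection; 7 concentrations, 125 nM–100 uM final, three biological replicates. Bidirectional fitting against DMSO vehicle baseline.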

[8] = CCTE_Simmons_MITO_inhib_resp_rate: CCTE's HepG2 Seahorse XF Respirometric Screening Assay at Inhibited Respiratory State [full ETC block], Simmons Lab (AID 2284006); details: actives raise or lower the signal
How it was run: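 Inhibited respiration was taken as HepG2 oxygen consumption after rotenone/antimycin A, which followed test-compound and FCCP injections. Chemicals were tested at seven final concentrations from 125 nM to 100 uM. Activity was fitted bidirectionally relative to DMSO.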

[9] = CCTE_Simmons_MITO_viability: CellTiter-Glo Viability Assessment for CCTE's HepG2 Seahorse XF Respirometric Screening Assay [post-hoc], Simmons Lab (AID 2284007; active = hit-call score of the fitted dose curve at least 0.9, where 1 is the maximum;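 as to AC50: cells exposed to chemical for 90 min before the ATP read; actives lower ATP signal relative to DMSO baseline meaning reduced viability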)
How it was run: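 HepG2 cells; test chemical 7 conc. (125 nM–100 uM final) × 90 min; then luminescent ATP detection. DMSO vehicle. Positive control dichlone, 8 conc. from 10 nM to 100 uM final. Loss-of-signal endpoint.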

Ratio of Nucleoli Translocation and Cytoplasm, AR (gene 367), sequence (P10275 whole entry, looked up): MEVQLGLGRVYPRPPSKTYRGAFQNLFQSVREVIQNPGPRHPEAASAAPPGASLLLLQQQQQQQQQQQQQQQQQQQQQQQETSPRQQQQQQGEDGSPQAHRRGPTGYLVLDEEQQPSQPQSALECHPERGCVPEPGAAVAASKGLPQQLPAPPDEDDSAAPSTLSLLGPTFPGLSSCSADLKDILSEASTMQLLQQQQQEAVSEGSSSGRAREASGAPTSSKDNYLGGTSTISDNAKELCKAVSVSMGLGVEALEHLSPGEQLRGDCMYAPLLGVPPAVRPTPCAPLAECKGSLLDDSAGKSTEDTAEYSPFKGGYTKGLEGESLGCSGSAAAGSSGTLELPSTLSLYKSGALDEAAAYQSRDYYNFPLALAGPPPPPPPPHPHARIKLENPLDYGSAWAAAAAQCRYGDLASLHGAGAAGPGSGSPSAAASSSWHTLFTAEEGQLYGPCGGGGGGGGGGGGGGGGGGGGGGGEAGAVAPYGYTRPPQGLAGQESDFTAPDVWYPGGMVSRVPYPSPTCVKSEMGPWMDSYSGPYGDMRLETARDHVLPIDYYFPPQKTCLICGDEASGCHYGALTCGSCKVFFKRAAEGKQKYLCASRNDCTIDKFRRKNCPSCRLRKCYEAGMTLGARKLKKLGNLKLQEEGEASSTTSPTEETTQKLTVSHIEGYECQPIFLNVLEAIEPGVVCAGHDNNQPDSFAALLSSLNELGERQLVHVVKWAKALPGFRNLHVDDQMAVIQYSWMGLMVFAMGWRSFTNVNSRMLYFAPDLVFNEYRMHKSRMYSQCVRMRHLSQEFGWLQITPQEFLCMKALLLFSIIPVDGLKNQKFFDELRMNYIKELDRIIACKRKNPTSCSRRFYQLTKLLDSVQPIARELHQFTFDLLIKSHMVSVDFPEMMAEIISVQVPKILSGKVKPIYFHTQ
Nucleoli Translocation, AR (gene 367), sequence (P10275 whole entry, looked up, the tested form may be a part): as the sequence (P10275 whole entry, looked up) above

## CCC(C)(C)C(=O)O[C@H]1C[C@@H](C)C=C2C=C[C@H](C)[C@H](CC[C@@H]3C[C@@H](O)CC(=O)O3)[C@H]21
[1]
  outcome: inactive
DIO1 (gene 1733)
  AC50: 49 µM (active)

## CCNc1ccccc1
[2]
  outcome: inactive
[3]
  outcome: inactive
[4]
  outcome: inactive
[5]
  outcome: inactive

## C=CCCCCCCCCC(=O)O
[6]
  AC50: 35.1 µM (active)
[7]
  outcome: inactive
[8]
  outcome: inactive
[9]
  outcome: inactive

## CC[C@H](C)C(=O)O[C@H]1C[C@@H](C)C=C2C=C[C@H](C)[C@H](CC[C@@H]3C[C@@H](O)CC(=O)O3)[C@H]21
[1]
  outcome: inactive
DIO1 (gene 1733)
  AC50: 48.1 µM (active)

## COc1ccc(/C=C/S(=O)(=O)NC(=O)c2ccc(C)cc2Cl)cc1
[6]
  AC50: 24.6 µM (active)
[7]
  AC50: 15.2 µM (active)
[8]
  outcome: inactive

## Cn1c(=O)cc(Oc2ccc(F)cc2F)c2cnc(NCC(C)(C)O)nc21
[6]
  outcome: inactive
[7]
  outcome: inactive
[8]
  outcome: inactive
[9]
  outcome: inactive

## CC(C)CC(C)(O)C#CC(C)(O)CC(C)C (stereo unspecified)
[6]
  AC50: 50 µM (active)
[7]
  AC50: 37.8 µM (active)
[8]
  outcome: inactive
[9]
  outcome: inactive

## Oc1ccc2c(c1)-c1ccccc1C2
[2]
  AC50: 12 µM (active)
[3]
  AC50: 76.6 µM (active)
[4]
  AC50: 7.43 µM (active)
[5]
  outcome: inactive

## CCOc1cccc(-n2cc(C(=O)N3CCN(c4cc(C(=O)O)c5ccccc5c4)CC3)nc2-c2ccc(C)cc2)c1
DIO1 (gene 1733)
  AC50: 151 µM (active)
[2]
  AC50: 78.4 µM (active)
[4]
  outcome: inactive
[5]
  outcome: inactive
[6]
  outcome: inactive
[7]
  outcome: inactive
[8]
  outcome: inactive

## CC(C)=CCC/C(C)=C/CO
[6]
  AC50: 45.7 µM (active)
[7]
  outcome: inactive
[8]
  outcome: inactive

## CCCCC(CC)COC(=O)c1ccc(C(=O)OCC(CC)CCCC)cc1 (stereo unspecified)
[2]
  outcome: inactive
[3]
  outcome: inactive

## CC(C)=CCCC(C)CCO (stereo unspecified)
[2]
  outcome: inactive
[3]
  outcome: inactive
[4]
  outcome: inactive
[5]
  outcome: inactive

## CCCCCCc1ccc(O)cc1O
DIO1 (gene 1733)
  AC50: 128 µM (active)
[2]
  AC50: 14.4 µM (active)
[3]
  AC50: 14.2 µM (active)
[4]
  outcome: inactive
[5]
  AC50: 14.8 µM (active)
[6]
  AC50: 20.4 µM (active)
[7]
  AC50: 41.4 µM (active)
[8]
  outcome: inactive

## O=C(OC[C@H]1O[C@@H](OC(=O)c2cc(O)c(O)c(OC(=O)c3cc(O)c(O)c(O)c3)c2)[C@H](OC(=O)c2cc(O)c(O)c(OC(=O)c3cc(O)c(O)c(O)c3)c2)[C@@H](OC(=O)c2cc(O)c(O)c(OC(=O)c3cc(O)c(O)c(O)c3)c2)[C@@H]1OC(=O)c1cc(O)c(O)c(OC(=O)c2cc(O)c(O)c(O)c2)c1)c1cc(O)c(O)c(OC(=O)c2cc(O)c(O)c(O)c2)c1
DIO1 (gene 1733)
  AC50: 17.7 µM (active)

## CCOC(=O)c1ccc(C2CCC(NC[C@H](O)COc3ccc(O)c(NS(C)(=O)=O)c3)CC2)cc1 (stereo partly specified)
DIO1 (gene 1733)
  AC50: 95 µM (active)
[6]
  outcome: inactive
[7]
  outcome: inactive
[8]
  outcome: inactive

## Nc1cccc(N)c1
[6]
  outcome: inactive
[7]
  outcome: inactive
[8]
  AC50: 28.7 µM (active)
[9]
  outcome: inactive

## Cc1[nH]cnc1C[C@H]1CCc2c(C)c3ccccc3n2C1=O
[6]
  AC50: 30.5 µM (active)
[7]
  outcome: inactive
[8]
  outcome: inactive
[9]
  outcome: inactive

## CC1(C)C(=O)N(Br)C(=O)N1Br
[2]
  outcome: inactive
[3]
  outcome: inactive
[4]
  outcome: inactive
[5]
  outcome: inactive

## C1N2CN3CN1CN(C2)C3
[3]
  outcome: inactive
[5]
  outcome: inactive

## O=c1[nH]c2ccc(S(=O)CCN3CCC(Cc4ccc(F)cc4)CC3)cc2o1 (stereo unspecified)
[6]
  AC50: 49.7 µM (active)
[7]
  AC50: 35.5 µM (active)
[8]
  outcome: inactive

## CC(C)c1cccc(C(C)C)c1N1C(=O)c2ccc(O)cc2C1=O
[6]
  AC50: 20 µM (active)
[7]
  AC50: 20.3 µM (active)
[8]
  outcome: inactive
[9]
  outcome: inactive

## Cc1c(-c2cccnc2)c2ccccc2n1CCCCC(=O)O
[6]
  AC50: 26.7 µM (active)
[7]
  outcome: inactive
[8]
  outcome: inactive
[9]
  outcome: inactive

## COc1ccc2sc(C(=O)Nc3nnn[nH]3)c(OC(C)C)c2c1
[6]
  outcome: inactive
[7]
  outcome: inactive
[8]
  outcome: inactive

## CCn1nc(Cc2ccccc2)cc1C1CCN(C[C@H]2C[C@H](N(C)[C@@H](C(=O)O)C(C)C)C[C@@H]2c2cccc(F)c2)CC1
[6]
  AC50: 27.8 µM (active)
[7]
  outcome: inactive
[8]
  outcome: inactive

## COc1cccc(-c2ccc(/C=C\CN3CCCCCC3)cc2Cl)c1
[6]
  outcome: inactive
[7]
  AC50: 65.8 µM (active)
[8]
  outcome: inactive

## CCOC(=O)COc1ccc2c(c1)CC(NCC(O)c1cccc(Cl)c1)CC2 (stereo unspecified)
[6]
  AC50: 32.9 µM (active)
[7]
  AC50: 62.7 µM (active)
[8]
  outcome: inactive

## O=C(O)c1cccc(N(Cc2cccnc2)c2ccc(OC(F)F)c(OC(F)F)c2)c1
[2]
  AC50: 22.1 µM (active)
[3]
  outcome: inactive
[4]
  outcome: inactive
[5]
  outcome: inactive
[6]
  AC50: 1.03 µM (active)
[7]
  outcome: inactive
[8]
  outcome: inactive
[9]
  AC50: 10.7 µM (active)

## CCCN(C1CCN(C(=O)C2CCNCC2)CC1)[C@@H]1CCc2ccc(OC)cc2C1
[2]
  outcome: inactive
[3]
  outcome: inactive
[4]
  outcome: inactive

## Fc1ccccc1[C@@H](F)COC1CCC(Nc2ncnc3[nH]ncc23)CC1 (stereo partly specified)
[2]
  AC50: 18.3 µM (active)
[3]
  outcome: inactive
[4]
  outcome: inactive
[6]
  AC50: 14.1 µM (active)
[7]
  AC50: 13.8 µM (active)
[8]
  outcome: inactive
[9]
  outcome: inactive
